# Experimental data published in PubChem BioAssay (EPA / NIEHS).
# Records with an inconclusive call do not appear. The source holds several records for some structures; these can differ, active in one and inactive in another. The source made the active and inactive calls. The calls were made as follows: active = hit-call score of the fitted dose curve at least 0.9, where 1 is the maximum; inconclusive = response in the unintended direction; inactive = score below 0.9.
# Tested on: not listed separately
# Test: TOX21_p53_BLA_p3_viability: Viability Assessment in the Tox21 HCT-116 p53 Agonism Beta-lactamase Assay, Phase 3 (AID 2283593);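 also: cells exposed to compound for 16 h before reading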
# Outline: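 HCT-116 cells (4000/well) rested 5 h at 37C, then got DMSO compounds by pin tool (217-fold dilution) for 16 h at 37C, 5% CO2. After the bla read, CellTiter-Glo was added and luminescence read at 30 min, room temperature.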
Structure (SMILES),outcome,AC50
Cc1ccccc1CNc1ncnc2c1ncn2[C@@H]1O[C@H](CO)[C@@H](O)[C@H]1O,inactive,
Cc1cc(-c2ccc(N=Nc3c(S(=O)(=O)O)cc4cc(S(=O)(=O)O)cc(N)c4c3O)c(C)c2)ccc1N=Nc1c(S(=O)(=O)O)cc2cc(S(=O)(=O)O)cc(N)c2c1O,,16.3 µM (active)
N#Cc1ccc(C(=O)O)cc1,inactive,
CC(C)CCOC(=O)c1ccc(N(C)C)cc1,inactive,
NC(=O)CCCCC1CCSS1 (configuration not stated),inactive,
CCN1CCOCC1,inactive,
Cc1ccc(C2(O)CCN(CCCC(=O)c3ccc(F)cc3)CC2)cc1,inactive,
NC12CC3CC(CC(C3)C1)C2,inactive,
Cc1ccc(Cl)cc1N,inactive,
Cn1c(N)c(N=O)c(=O)n(C)c1=O,inactive,
CC(=O)SC[C@@H](Cc1ccccc1)C(=O)NCC(=O)OCc1ccccc1,inactive,
CC(C(O)c1ccc(O)cc1)N1CCC(Cc2ccccc2)CC1 (configuration not stated),inactive,
CN(C)c1cc(NC(=O)CNC(C)(C)C)c(O)c2c1C[C@H]1C[C@H]3[C@H](N(C)C)C(=O)C(C(N)=O)=C(O)[C@@]3(O)C(=O)C1=C2O,inactive,
OCCN(CCO)CCN(CCO)CCO,inactive,
CCC(=O)OCC(=O)[C@@]1(OC(=O)CC)[C@@H](C)C[C@H]2[C@@H]3CCC4=CC(=O)C=C[C@]4(C)[C@@]3(F)[C@@H](O)C[C@@]21C,inactive,
COC(=O)c1ccccc1C(=O)c1ccc(OCCN2CCCCC2)cc1,inactive,
O=C(O)/C=C/C(O)c1ccc(Cl)cc1 (configuration not stated),inactive,
COC(C)(OC)OC,inactive,
CCCCCCCCCCCCCCCC(=O)OC[C@@H](NC(=O)C(Cl)Cl)[C@H](O)c1ccc([N+](=O)[O-])cc1,inactive,
CN(C)CCOC(c1ccccc1)c1ccccc1 (tested in a mixture with another compound),inactive,
N#C[C@@H]1C[C@@H]2C[C@@H]2N1C(=O)[C@@H](N)C12CC3CC(CC(O)(C3)C1)C2,inactive,
Nc1c(CC(=O)O)cccc1C(=O)c1ccc(Br)cc1,inactive,
CN(CCO)CC(O)Cn1cnc2c1c(=O)n(C)c(=O)n2C (configuration not stated) (tested in a mixture with another compound),inactive,
COc1ccc2[nH]c(S(=O)Cc3ncc(C)c(OC)c3C)nc2n1 (configuration not stated),inactive,
COc1ccc(CCN(C)CCCC(C#N)(c2ccc(OC)c(OC)c2)C(C)C)cc1OC (configuration not stated),inactive,
Oc1cccc2cc3cccc(O)c3c(O)c12,inactive,

# Molecular target: Cellular tumor antigen p53 (Homo sapiens) (UniProt P04637)
# Sequence (P04637 whole entry, looked up): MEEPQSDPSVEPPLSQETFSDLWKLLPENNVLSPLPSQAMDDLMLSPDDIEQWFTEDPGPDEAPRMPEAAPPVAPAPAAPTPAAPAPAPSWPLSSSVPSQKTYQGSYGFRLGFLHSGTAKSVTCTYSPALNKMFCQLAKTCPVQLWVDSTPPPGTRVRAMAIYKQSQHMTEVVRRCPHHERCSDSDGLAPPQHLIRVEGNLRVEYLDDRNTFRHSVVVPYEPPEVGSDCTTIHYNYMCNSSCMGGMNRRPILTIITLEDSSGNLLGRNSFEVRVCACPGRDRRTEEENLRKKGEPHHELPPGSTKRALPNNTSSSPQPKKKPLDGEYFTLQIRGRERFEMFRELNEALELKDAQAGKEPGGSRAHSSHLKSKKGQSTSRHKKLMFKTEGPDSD
# Test: TOX21_p53_BLA_p3_ratio: Tox21 HCT-116 p53 Agonism Beta-lactamase Assay, Ratio, Phase 3 (AID 2283596)
# Outline: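 Cells were seeded at 4000/well, rested 5 h at 37C, then dosed with DMSO compound solutions (217-fold dilution) for 16 h. CCF4-AM substrate was loaded for 2 h at room temperature, and the 460/530 nm emission ratio was fitted for gain of signal versus DMSO.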
row,Structure (SMILES),outcome
1,NC(Cc1ccc(Cl)cc1)C(=O)O (configuration not stated),inactive
2,Nc1c(CC(=O)O)cccc1C(=O)c1ccc(Br)cc1,inactive
3,COc1ccc2[nH]c(S(=O)Cc3ncc(C)c(OC)c3C)nc2n1 (configuration not stated),inactive

# Tested on: not listed separately
# Test: TOX21_p53_BLA_p4_viability: Viability Assessment in the Tox21 HCT-116 p53 Agonism Beta-lactamase Assay, Phase 4 (AID 2283597);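 also: hits lower the luminescence signal meaning cytotoxicity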
# Outline: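 In this multiplexed secondary endpoint, HCT116 cells (4000 per well, compound at 5 h, 16 h treatment) received CellTiter-Glo after the beta-lactamase read. Luminescence after 30 min RT reflects ATP, and falling signal marks cytotoxicity.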
Structure (SMILES),outcome,AC50
O=C(OCC1(COC(=O)c2cccnc2)CCCC(COC(=O)c2cccnc2)(COC(=O)c2cccnc2)C1O)c1cccnc1,inactive,
Oc1cc2c(cc1O)[C@H]1c3ccc(O)c(O)c3OC[C@@]1(O)C2,inactive,
COC(=O)[C@H]1[C@H]2C[C@@H]3c4[nH]c5cc(OC)ccc5c4CCN3C[C@H]2C[C@H](OC)[C@@H]1OC,inactive,
CCCCCCc1ccc(-c2ccc(C#N)cc2)cc1,inactive,
CN(C)CCOC1=Cc2ccccc2Sc2ccc(Cl)cc21,,35.4 µM (active)
CC(=O)CCCCn1c(=O)c2c(ncn2C)n(C)c1=O,inactive,
O=[N+]([O-])c1ccc(F)cc1F,inactive,
O=c1[nH]ncc2ccccc12,inactive,
CC[N+]1(CC)CCC(=C(c2ccccc2)c2ccccc2)C1C (configuration not stated),inactive,
Cc1ccc(C(=O)O)cc1,inactive,
COCCCOc1cc(C[C@@H](C[C@H](N)[C@@H](O)C[C@H](C(=O)NCC(C)(C)C(N)=O)C(C)C)C(C)C)ccc1OC,inactive,
CC(O)[C@@H]1NC(=O)[C@H](CCCCN)NC(=O)[C@@H](Cc2c[nH]c3ccccc23)NC(=O)[C@H](Cc2ccccc2)NC(=O)[C@@H](NC(=O)[C@H](N)Cc2ccccc2)CSSC[C@@H](C(=O)N[C@H](CO)[C@@H](C)O)NC1=O (some centres not stated),inactive,
C[C@H]1O[C@@H](O[C@H]2CC[C@@]3(C)[C@H](CC[C@@H]4[C@@H]3C[C@@H](O)[C@]3(C)[C@@H](C5=CC(=O)OC5)CC[C@]43O)C2)C[C@H](O)[C@@H]1O[C@H]1C[C@H](O)[C@H](O[C@H]2C[C@H](O)[C@H](O[C@@H]3O[C@H](CO)[C@@H](O)[C@H](O)[C@H]3O)[C@@H](C)O2)[C@@H](C)O1,,0.337 µM (active)
Cc1ccccc1CNc1ncnc2c1ncn2[C@@H]1O[C@H](CO)[C@@H](O)[C@H]1O,inactive,
Cc1cc(-c2ccc(N=Nc3c(S(=O)(=O)O)cc4cc(S(=O)(=O)O)cc(N)c4c3O)c(C)c2)ccc1N=Nc1c(S(=O)(=O)O)cc2cc(S(=O)(=O)O)cc(N)c2c1O,,20.6 µM (active)
N#Cc1ccc(C(=O)O)cc1,inactive,
CC(C)CCOC(=O)c1ccc(N(C)C)cc1,inactive,
NC(=O)CCCCC1CCSS1 (configuration not stated),inactive,
CCN1CCOCC1,inactive,

Structure (SMILES),outcome,AC50
Cc1ccc(C2(O)CCN(CCCC(=O)c3ccc(F)cc3)CC2)cc1,inactive,
NC12CC3CC(CC(C3)C1)C2,inactive,
Cc1ccc(Cl)cc1N,inactive,
Cn1c(N)c(N=O)c(=O)n(C)c1=O,inactive,
CC(=O)SC[C@@H](Cc1ccccc1)C(=O)NCC(=O)OCc1ccccc1,inactive,
CC(C(O)c1ccc(O)cc1)N1CCC(Cc2ccccc2)CC1 (configuration not stated),inactive,
CN(C)c1cc(NC(=O)CNC(C)(C)C)c(O)c2c1C[C@H]1C[C@H]3[C@H](N(C)C)C(=O)C(C(N)=O)=C(O)[C@@]3(O)C(=O)C1=C2O,inactive,
OCCN(CCO)CCN(CCO)CCO,inactive,
CCC(=O)OCC(=O)[C@@]1(OC(=O)CC)[C@@H](C)C[C@H]2[C@@H]3CCC4=CC(=O)C=C[C@]4(C)[C@@]3(F)[C@@H](O)C[C@@]21C,inactive,
COC(=O)c1ccccc1C(=O)c1ccc(OCCN2CCCCC2)cc1,inactive,
O=C(O)/C=C/C(O)c1ccc(Cl)cc1 (configuration not stated),inactive,
COC(C)(OC)OC,inactive,
CCCCCCCCCCCCCCCC(=O)OC[C@@H](NC(=O)C(Cl)Cl)[C@H](O)c1ccc([N+](=O)[O-])cc1,inactive,
CN(C)CCOC(c1ccccc1)c1ccccc1 (tested in a mixture with another compound),inactive,
N#C[C@@H]1C[C@@H]2C[C@@H]2N1C(=O)[C@@H](N)C12CC3CC(CC(O)(C3)C1)C2,inactive,
CN(CCO)CC(O)Cn1cnc2c1c(=O)n(C)c(=O)n2C (configuration not stated) (tested in a mixture with another compound),inactive,
COc1ccc(CCN(C)CCCC(C#N)(c2ccc(OC)c(OC)c2)C(C)C)cc1OC (configuration not stated),inactive,39.2 µM (active)
Oc1cccc2cc3cccc(O)c3c(O)c12,inactive,
